# HCMV inh = human cytomegalovirus inhibition; AID 1259415; activity change, negative = inhibition, % at 57.5 µM; 410,000 tested, 4.5% active; HFF cells, HCMV-luciferase reporter, 72 h; hits give low values; in the data active means activity change below about -60%; inconclusive means no clear call, values can overlap the other calls; inactive means above about -39%
#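 Compounds were evaluated in HFFs infected with an HCMV luciferase reporter virus (MOI 1 PFU/cell). Luciferase in lysates collected 72 h post infection served as the replication measure.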
# Marburg entry inh = blocks Marburg virus binding to or entry into cells; Marburg virus pseudotyped entry inhibition, cell reporter; Potency, µM (top dose mostly 37.8 µM), for the others: at the top dose activity change, negative = inhibition, most hits filed as inhibitors; 300,000 tested, 1.8% active; calls by dose curve; tested in HEK293 cells; further: potency means the concentration at half of the fitted maximal effect
# FMDV antiviral = foot and mouth disease virus antiviral activity. FMDV antiviral cell-based qHTS. Potency, µM (highest dose often 57.9 µM), for inactives: at the highest dose activity change, negative = inhibition, hits mostly inhibitors. 410,000 tested, 1.2% active. AID 1159524; calls by dose curve; tested in HEK293T cells; further: read-out not given here; potency means the concentration at half of the fitted maximal effect; nearly all actives have a fitted effect of over 45% in size
# Lassa entry inh = blocks Lassa virus binding to or entry into cells; Lassa virus pseudotype entry inhibition, cell reporter; Potency, µM (series often up to 37.9 µM), for the others: top-dose activity change, negative = inhibition, actives largely listed as inhibitors; 300,000 tested, 1.2% active; AID 540256; calls by dose curve; tested in HEK293 cells; further: potency means the concentration at half of the fitted maximal effect; nearly all actives have a fitted effect of over 50% in size
# HCV inh = HCV inhibition | Huh7.5.1 HCVcc-Cre infection, luciferase reporter, 44 h | Potency, µM (highest dose often 41.8 µM), for the others: at the highest dose activity change, negative = inhibition, most hits filed as inhibitors | 340,000 tested, 3.4% active | AID 651820; active means well fitted inhibition curve with a large enough effect; inconclusive means small, poorly fitted or top-dose-only effect, or another doubt; inactive means no such curve, though single readings can be large or run the other way; further: potency means the concentration at half of the fitted maximal effect
#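 Antiviral activity was scored by luciferase reporter output from cells infected with HCVcc-Cre (~0.5 moi) in presence of compound, 44 h infection period, cells seeded 1,000/well 4 h prior.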
# * hit, by the source's call; ? = inconclusive; · = no result given; [ ] = remark or other dose. Sampled rows, rich in hits. Any-hit rate of the full collection: about 7.9%. On the % scale 0 is the no-effect control and ±100 the full control effect.
SMILES,HCMV inh,Marburg entry inh,FMDV antiviral,Lassa entry inh,HCV inh
O=C(Nc1nc(-c2ccccn2)cs1)c1ccccc1-n1cnnn1,-92*,·,-9%,·,?
COCC(C)NCc1cc2ccc(OC)cc2nc1N1CCN(c2ccc(F)cc2)CC1 (centres undefined),·,·,-23%,·,·
CC(=O)Nc1cccc(NC(=O)/C=C/c2ccc(S(=O)(=O)N3CCOCC3)cc2)c1,36,?,-28%,1%,-22%
CCOC(=O)C1=C(c2ccccc2)c2ccc(OC)cc2N(S(=O)(=O)C(F)(F)F)C1C(=O)OCC (centres undefined),-2,·,?,·,2µM*
CC(=O)Nc1ccc(NC(=O)C2Cc3ccccc3N2C(=O)c2ccccc2)cc1 (centres undefined),14,·,-3%,3%[46.1 µM],·
N#Cc1cc2c(nc1SCC(O)CS(=O)(=O)Cc1ccc(Cl)cc1)CCCC2 (centres undefined),-64*,-14%,·,-33%,?
CCN(CC)CCNc1nc(-n2nc(C)cc2C)nc2sc3c(c12)CC(C)(C)OC3,-64*,?,1%,7.9µM*,11µM*
Cc1cc(C)cc(-n2ccnc2SCC(=O)Nc2nnc(C)s2)c1,-5,·,0%,-21%[46.1 µM],·
COc1cccc(C(=O)C2CCCN(Cc3cnn(C(C)C)c3)C2)c1 (centres undefined),18,-19%[46.1 µM],-14%,-7%,1%
O=C(CSc1ncn[nH]1)N1N=C2/C(=C/c3ccccc3)CCCC2C1c1ccccc1 (centres undefined),-90*,-4%,-23%,·,-25%
C=C1CC2C(CCC3(C)C2CCC3(O)C(C)=O)C2(C)CCC(=O)C=C12 (centres undefined),-79*,?,25µM*,5.6µM*,-12%
Cn1c(=O)c(/C=C/c2ccccc2)nc2ccccc21,230,?,-10%,-16%,6%
CCOC(=O)c1ccccc1OCc1cc(/C=N/n2cnnc2)ccc1OC,-7,0.1µM*,?,-20%,-10%
CCCCN(C)C(=O)c1oc2ccc(S(=O)(=O)N3CCCCCC3)cc2c1C,?,5%,35µM*,14%[14.3 µM],·
CC(=O)c1cccc(-n2nnnc2SCC(=O)Nc2ccccc2N2CCCCC2)c1,-28,11µM*,?,?,14µM*
CCCCn1c(-c2ccc(C(C)(C)C)cc2)nc2cc3[nH]c(=O)c(C(C)C)nc3cc21,12,·,35µM*,·,-13%
COC(=O)C=CC(=NNc1ccccc1)c1ccccc1,46,?,-20%,-17%[46.1 µM],22µM*
CCn1c(C)c(P(c2ccccc2)c2ccccc2)[n+]2ccccc12,-61*,?,?,-12%,-15%
Cc1ccc(OCC(=O)OCc2cc(=O)n3nc(C4CCCCC4)sc3n2)cc1C,25,·,-3%,1%[46.1 µM],·
COc1cccc2c1cc1c(=O)n(CC(=O)NCc3ccc(N(C)C)cc3)nc(C)n12,-16,?,-10%,·,·
Cc1ccc(N2C(=O)/C(=C\c3ccc(C(C)C)cc3)N=C2SC2CCOC2=O)cc1 (centres undefined),-38,6.3µM*,-1%,5µM*,?
CCC(=O)Nc1ccc(NC(=S)NC(=O)c2cc3ccccc3o2)cc1,-26,11%,7%,-15%,8%
O=C(Cc1coc2ccc3ccccc3c12)Nc1nccs1,-24,-27%,-13%,?,-23%
O=C1Nc2cc(C(=O)NCCCN3CCCC3)ccc2S/C1=C\c1ccccc1,?,·,-24%,·,11µM*
Cc1nc(NCC2CC2)c2nnn(Cc3ccccc3)c2n1,-2,?,4%,-1%,?
SMILES,HCMV inh,Marburg entry inh,FMDV antiviral,Lassa entry inh,HCV inh
O=C(Nc1ccc(F)cc1F)c1ccc2c(O)c(S(=O)(=O)c3ccc(Cl)cc3)c(=O)[nH]c2c1,-5,·,-9%,-3%[46.1 µM],·
CCCNC(=O)Cn1nc(C)c2c(C)n(-c3ccccc3)nc2c1=O,-36,·,-12%,1%[46.1 µM],·
CCCCc1nc(NC[C@H]2CCCO2)c(C#N)c2c1COC(C)(C)C2,·,-13%,·,·,·
Cc1cc(C(=O)N/N=C/c2cc(Br)ccc2OC(=O)c2ccccc2Cl)n[nH]1,?,10µM*,-13%,10µM*,?
Cc1ccc(-n2c(O)c(C=Nc3ccc(S(N)(=O)=O)cc3)c(=O)[nH]c2=O)cc1,-104*,1%[46.1 µM],25%,0%[46.1 µM],2%
O=C(NCCCN1CCOCC1)c1onc(CSc2ccccc2)c1C(=O)NCCCN1CCOCC1,-68*,·,-1%,·,2%
O=C(NCCc1ccncc1)c1cnn(-c2ncc3c(n2)-c2ccccc2CCC3)c1C1CC1,·,·,-12%,·,·
O=C(CNc1cc(S(=O)(=O)N2CCOCC2)ccc1N1CCOCC1)Nc1cccc(C(F)(F)F)c1,1,13%[46.1 µM],-10%,?,8%
COc1cccc2cc(C(C)N(CCCN3CCOCC3)C(=S)Nc3cccc(C)c3)oc12 (centres undefined),-13,10µM*,-16%,?,2%
CCc1cc2c(cc3c(=O)n(CC(=O)NC4CCCCC4)nc(CC)n32)s1,?,-16%[46.1 µM],18%,·,·
Cc1ccc2c(c1)S/C(=C/c1ccc[n+](C)c1)N2CCO,-77*,?,-14%,-21%[46.1 µM],?
CCc1cc2c(cc3c(=O)n(CC(=O)N4CCC(C)CC4)nc(CC)n32)s1,-38,6%[46.1 µM],-4%,·,·
CCc1nn(CC(=O)Nc2c(C)cccc2C)c(=O)c2cc3sccc3n12,-3,5%[46.1 µM],-5%,·,·
COc1cccc(NC(=O)CCNC(=O)Cn2cnc3ccccc3c2=O)c1,12,2%[46.1 µM],-12%,12%[46.1 µM],·
COc1cccc(N2CC(NC(=O)C3CCCCC3)CC2=O)c1 (centres undefined),-17,·,-16%,?,·
O=c1oc2ccccc2cc1-c1csc(NN=C2CCCC2)n1,-4,?,-18%,?,-6%
COc1ccc(C2C(=O)N(C3CCCCC3)CC(=O)N2CCc2ccc(OC)c(OC)c2)cc1 (centres undefined),2,·,-5%,4%[46.1 µM],·
COc1ccc(CCN(C)C(=O)Cc2ccc(-c3ccccc3)cc2)cc1OC,-76*,?,?,?,2.5µM*
COC(=O)c1[nH]c2ccccc2c1NC(=O)CN1CCN(c2cccc(OC)c2)C(C)C1 (centres undefined),-103*,?,?,-14%,?
Cc1cc(C)c2nc(C)cc(N/N=C/c3ccc(O)cc3)c2c1,-100*,?,0%,?,11µM*
Cc1cnc(-n2ncc(C(=O)NCc3ccncc3)c2C(C)C)nc1-c1ccc(F)cc1,·,·,-21%,·,·
Cc1ccc(-n2nnc(-c3nsc(NC(=O)c4ccccc4C)n3)c2C)cc1Cl,-99*,·,-9%,-29%[46.1 µM],·
CC(C)C(=O)Nc1cccc(NC(=O)c2cccc([N+](=O)[O-])c2)c1,-10,2%,-3%,2%,-23%
Cc1ccc(-c2nc(SCC(=O)N3CCc4ccccc43)c3c(=O)n(C)c(=O)n(C)c3n2)cc1,-2,·,-7%,18%[46.1 µM],·

# Compound activity deposited in PubChem BioAssay by National Center for Advancing Translational Sciences (NCATS).
